# In PubChem BioAssay:
# Activity calls are given as the source filed them.
# Legend:
# [1] = E. coli DRC41 culture turbidity changes, primary screen, E. coli filamentation inducer project, strain DRC41, OD650, 48 h (AID 1152);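 also: E. coli MC1000 strain DRC41 lacking acrAB efflux pump and sulA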; settings: E. coli DRC41 (acrAB sulA), higher = more signal, called active from +8 up or from −8 down
# [2] = small-molecule binders of probe aLefty1, primary screen, biochemical, small-molecule microarray, 635/667 nm fluorescence (AID 1153); settings: higher = more signal;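 also: score merges spot fluorescence with signal-to-noise ratio from the scanned slide images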
# [3] = PSAC antagonists in infected red cells, primary screen, cell-based, P. falciparum Indochina, OD700, 1 h (AID 1154); settings: P. falciparum Indochina infected RBC osmotic lysis, higher = more signal, called active from +8 up or from −8 down
# [4] = PSAC antagonists in infected red cells, primary screen, cell-based, P. falciparum Indochina, OD700, 2 h (AID 1155);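 also: lysis reports solute entry through the parasite surface anion channel PSAC; channel blockers reduce lysis of infected cells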; settings: P. falciparum Indochina infected erythrocytes, osmotic lysis OD700; higher = more signal, called active from +8 up or from −8 down
# [5] = osmotic lysis modulators in infected erythrocytes, primary screen, PSAC antagonist project, cell-based, P. falciparum Indochina, OD700, 3 h (AID 1156); settings: higher = more signal, called active from +8 up or from −8 down
# [6] = PSAC antagonists in infected red cells, primary screen, cell-based, P. falciparum Indochina, OD700, 18 h (AID 1157); settings: P. falciparum Indochina infected erythrocytes, osmotic lysis OD700, 18 h; higher = more signal, called active from +8 up or from −8 down
# [7] = modulators of S6 phosphorylation in cells, primary screen, cell-based, A549, cytoblot, luminescence, serum-stimulated (AID 1158); settings: A549 phospho-S6 cytoblot, 5 h, higher = more signal;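 also: serum-stimulated A549 lung adenocarcinoma cells; signal is phosphorylated S6 detected by cytoblot immunostaining with HRP secondary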
# [8] = molecular target: NADPH oxidase 2 (Homo sapiens) (UniProt P04839); test: NOX2-dependent H2O2 signal modulators, primary screen, NOX inhibitor project, cell-based, HEK293-NOX2, PMA-stimulated, Amplex Red fluorescence (AID 1159); settings: 45 min, higher = more signal, called active from +8 up or from −8 down; also: test concentration not given here
# [9] = molecular target: NADPH oxidase 4 (Homo sapiens) (UniProt Q9NPH5); test: NOX4-dependent H2O2 signal modulators, primary screen, NOX inhibitor project, cell-based, HEK293-NOX4, tetracycline-induced, Amplex Red fluorescence (AID 1160); settings: 45 min, higher = more signal, called active from +8 up or from −8 down
# [10] = molecular target: NADPH oxidase 5 (Homo sapiens) (UniProt Q96PH1); test: NOX5-dependent H2O2 signal modulators, primary screen, NOX inhibitor project, cell-based, HEK293-NOX5, Amplex Red fluorescence (AID 1161); settings: HEK293-NOX5, ionomycin, 45 min, higher = more signal
# [11] = A549 cell viability effects, profiling panel, calcein-AM fluorescence, 48 h, basal (AID 1162); settings: higher = more signal; also: test concentration not given here
# [12] = adipocyte viability effects, profiling panel, cell-based, 3T3-L1 adipocytes, calcein-AM fluorescence, 48 h, basal (AID 1163); settings: 3T3-L1 adipocytes viability, higher = more signal; also: test concentration not given here
# [13] = HepG2 cell viability effects, profiling panel, calcein-AM fluorescence, 48 h, basal (AID 1164); settings: higher = more signal; also: test concentration not given here
# [14] = MM1S cell viability effects, profiling panel, calcein-AM fluorescence, 48 h, basal (AID 1165); settings: higher = more signal;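 also: viability of MM1S multiple myeloma cells under basal unstimulated conditions; test concentration not given here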
# [15] = basal RPMI8226 viability, no added stimulus, profiling panel, cell-based, calcein-AM fluorescence, 48 h, PK04 Diversity Set (AID 1166); settings: RPMI8226 myeloma viability, higher = more signal;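 also: cells grown under basal conditions without added stimulus; test concentration not given here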
# [16] = basal HepG2 mitochondrial membrane potential changes, profiling panel, cell-based, JC-1 fluorescence, 24 h, 100 nL compound (AID 1167); settings: higher = more signal; also: test concentration not given here
# [17] = basal 3T3-L1 adipocyte mitochondrial potential changes, profiling panel, cell-based, JC-1 fluorescence, 3T3-L1 adipocytes, 24 h, 100 nL compound (AID 1168); settings: JC-1 mitochondrial fluorescence, higher = more signal, called active from +8 up or from −8 down; also: test concentration not given here
# [18] = basal RPMI8226 mitochondrial membrane potential changes, profiling panel, cell-based, JC-1 fluorescence, 24 h, 100 nL compound (AID 1169); settings: RPMI8226 myeloma, JC-1 mitochondrial potential fluorescence, higher = more signal; also: test concentration not given here
# [19] = basal MM1S mitochondrial membrane potential changes, profiling panel, cell-based, JC-1 fluorescence, 24 h, 100 nL compound (AID 1170); settings: higher = more signal; also: test concentration not given here
# [20] = A549 lung cancer cell viability effects, profiling panel, resazurin fluorescence, 24 h, PK04 Diversity Set (AID 1171); settings: higher = more signal, called active from +8 up or from −8 down; also: test concentration not given here
# NADPH oxidase 5 (Homo sapiens), sequence (Q96PH1 whole entry, looked up): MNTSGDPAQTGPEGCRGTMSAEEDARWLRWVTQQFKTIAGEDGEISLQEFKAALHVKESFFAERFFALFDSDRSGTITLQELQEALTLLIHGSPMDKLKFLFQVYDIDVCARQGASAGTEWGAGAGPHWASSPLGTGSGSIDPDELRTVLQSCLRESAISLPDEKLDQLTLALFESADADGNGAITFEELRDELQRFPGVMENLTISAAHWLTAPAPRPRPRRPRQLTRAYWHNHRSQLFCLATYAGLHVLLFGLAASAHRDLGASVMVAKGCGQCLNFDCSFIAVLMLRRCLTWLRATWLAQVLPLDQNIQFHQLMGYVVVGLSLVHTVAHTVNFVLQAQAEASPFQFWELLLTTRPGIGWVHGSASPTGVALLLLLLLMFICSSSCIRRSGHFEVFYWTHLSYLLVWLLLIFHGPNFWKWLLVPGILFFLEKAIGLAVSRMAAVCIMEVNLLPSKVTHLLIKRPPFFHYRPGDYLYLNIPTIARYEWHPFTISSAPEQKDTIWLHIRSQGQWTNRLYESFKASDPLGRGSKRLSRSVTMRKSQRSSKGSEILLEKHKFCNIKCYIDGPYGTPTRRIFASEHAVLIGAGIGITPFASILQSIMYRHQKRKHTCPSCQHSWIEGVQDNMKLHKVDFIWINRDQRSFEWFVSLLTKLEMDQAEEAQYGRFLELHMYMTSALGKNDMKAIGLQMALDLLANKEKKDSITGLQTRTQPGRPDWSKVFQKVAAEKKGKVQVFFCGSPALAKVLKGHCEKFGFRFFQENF
# NADPH oxidase 2 (Homo sapiens), sequence (P04839 whole entry, looked up): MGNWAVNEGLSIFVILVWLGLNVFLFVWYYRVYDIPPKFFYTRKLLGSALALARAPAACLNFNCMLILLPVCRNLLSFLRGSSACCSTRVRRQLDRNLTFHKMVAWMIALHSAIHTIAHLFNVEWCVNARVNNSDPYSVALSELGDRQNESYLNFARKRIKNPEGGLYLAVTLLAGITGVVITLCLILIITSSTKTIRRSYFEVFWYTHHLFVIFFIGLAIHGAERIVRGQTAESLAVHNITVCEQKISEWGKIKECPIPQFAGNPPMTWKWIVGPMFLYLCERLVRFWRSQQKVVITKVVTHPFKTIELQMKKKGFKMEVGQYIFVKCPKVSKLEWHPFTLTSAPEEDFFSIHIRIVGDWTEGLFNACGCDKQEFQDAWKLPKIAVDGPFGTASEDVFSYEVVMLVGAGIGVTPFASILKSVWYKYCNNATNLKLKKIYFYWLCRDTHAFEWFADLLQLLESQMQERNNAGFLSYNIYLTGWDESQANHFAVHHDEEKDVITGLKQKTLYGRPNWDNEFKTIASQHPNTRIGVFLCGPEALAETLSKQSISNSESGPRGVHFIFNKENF
# NADPH oxidase 4 (Homo sapiens), sequence (Q9NPH5 whole entry, looked up): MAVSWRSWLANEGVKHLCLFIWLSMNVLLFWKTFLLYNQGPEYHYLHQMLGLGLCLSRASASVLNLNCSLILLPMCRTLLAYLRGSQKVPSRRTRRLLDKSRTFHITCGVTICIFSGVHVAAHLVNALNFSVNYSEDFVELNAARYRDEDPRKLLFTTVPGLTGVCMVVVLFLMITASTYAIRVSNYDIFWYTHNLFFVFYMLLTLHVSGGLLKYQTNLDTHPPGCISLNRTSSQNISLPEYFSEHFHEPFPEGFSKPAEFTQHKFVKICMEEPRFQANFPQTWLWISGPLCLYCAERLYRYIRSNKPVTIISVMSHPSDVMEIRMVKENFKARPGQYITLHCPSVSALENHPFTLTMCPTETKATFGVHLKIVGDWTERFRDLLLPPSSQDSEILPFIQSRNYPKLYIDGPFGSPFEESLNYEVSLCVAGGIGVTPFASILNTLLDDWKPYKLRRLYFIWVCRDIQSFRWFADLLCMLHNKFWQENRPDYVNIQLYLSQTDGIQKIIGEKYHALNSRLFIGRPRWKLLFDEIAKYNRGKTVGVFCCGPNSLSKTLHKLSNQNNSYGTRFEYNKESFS
Compound,z-score [1],composite z-score [2],z-score [3],z-score [4],z-score [5],z-score [6],z-score [7],z-score [8],z-score [9],z-score [10],z-score [11],z-score [12],z-score [13],z-score [14],z-score [15],z-score [16],z-score [17],z-score [18],z-score [19],z-score [20]
C=CC[C@@]1(C(=O)O)N=C(c2ccc(OCCCO)cc2)O[C@@H]1c1ccccc1N=[N+]=[N-],0.232 (inactive),0.546,33.9 (active),32.2 (active),2.2 (inactive),8.02 (active),-0.567,-0.973 (inactive),1.14 (inactive),0.518,0.179,-0.76,0.47,-0.756,-0.577,-1.95,-0.366 (inactive),-0.919,-0.947,-0.514 (inactive)
CC(C)C[C@@H]1NC(=O)[C@H]2C[C@@H](C(=O)NCCCCCCNC(=O)CS)[C@@H](c3cccc(OCCO)c3)N2C1=O,1.03 (inactive),-0.0523,3.77 (inactive),0.194 (inactive),2.83 (inactive),-0.042 (inactive),-0.0016,1.14 (inactive),0.665 (inactive),-0.112,0.0674,0.466,0.696,0.118,-0.0467,-0.569,0.844 (inactive),-0.404,-0.343,0.0056 (inactive)
COCCOC(=O)N1C(=O)[C@@]2(c3ccccc31)[C@H](C(=O)NC[C@H](O)c1ccccc1)[C@H]1C(=O)O[C@H](c3ccccc3)[C@H](c3ccccc3)N1[C@@H]2c1ccc(OCCO)cc1,1.32 (inactive),-0.496,3.97 (inactive),1.89 (inactive),0.968 (inactive),0.999 (inactive),0.29,0.463 (inactive),1.13 (inactive),-0.739,-0.656,1.13,-0.655,-0.233,-0.773,0.546,0.843 (inactive),-0.598,-0.295,0.377 (inactive)
CN(C)CCCNC(=O)[C@@]1(Cc2ccccc2I)c2ccccc2C(=O)N(Cc2ccccc2C(F)(F)F)[C@H]1c1ccc(CO)cc1,-2.14 (inactive),-0.0536,11.8 (active),1.49 (inactive),-0.231 (inactive),0.649 (inactive),-0.349,-10 (active),-4.55 (inactive),-4.63,-2.7,-0.469,-5.13,-3.8,-4.33,-1.04,0.64 (inactive),-0.98,-2.43,-5.93 (inactive)
CC1=C2[C@@H](CCc3ccccc3)OB(O)C[C@@H]2n2c(=O)n(-c3ccccc3)c(=O)n2C1,-0.616 (inactive),-0.347,1.57 (inactive),0.323 (inactive),-0.318 (inactive),-0.31 (inactive),0.417,-0.416 (inactive),-1.61 (inactive),-0.939,0.328,-0.448,-0.335,0.271,-1.14,-2.01,0.553 (inactive),0.146,-0.126,-0.699 (inactive)
C=CCOC(=O)[C@H]1[C@@H]2C(=O)O[C@@H](c3ccccc3)[C@@H](c3ccccc3)N2[C@@H](c2ccc(OCCOC(=O)[C@@H]3C[C@@H]4C(=O)NCC(=O)N4[C@@H]3c3ccc(O)cc3)cc2)[C@]12C(=O)Nc1ccccc12,2.47 (inactive),0.3,1.77 (inactive),-0.0123 (inactive),0.708 (inactive),-0.513 (inactive),1.14,2.07 (inactive),1.31 (inactive),1.1,0.422,0.905,1.49,-0.459,0.776,-1.35,-0.577 (inactive),-0.831,-1.12,0.677 (inactive)
COC(=O)c1ccc(C(O)C2C=CC3C(=O)N(C)C(=O)C3N2NC(=O)OC(C)(C)C)o1 (stereo not given),-1.31 (inactive),0.0622,0.146 (inactive),0.52 (inactive),-0.46 (inactive),0.533 (inactive),-0.785,-0.786 (inactive),-0.929 (inactive),0.396,0.441,-0.425,0.0285,-0.978,-0.342,-1.28,-0.429 (inactive),-0.535,0.395,0.347 (inactive)
C=CC(COC(C)=O)NS(=O)(=O)c1ccc(Br)cc1 (stereo not given),-1.32 (inactive),0.157,0.132 (inactive),-0.168 (inactive),-0.73 (inactive),-0.064 (inactive),0.495,-0.334 (inactive),-0.0279 (inactive),-0.377,-0.0852,-0.13,-0.239,0.101,-0.453,-0.642,-0.869 (inactive),0.392,0.654,-0.283 (inactive)
COC(=O)[C@@]1(Cc2ccccc2)[C@H]2c3cc(C(=O)N(C)C)n(Cc4cc(C)n(C)n4)c3C[C@H]2CN1C(=O)c1ccccc1,-1.85 (inactive),0.33,1.11 (inactive),0.234 (inactive),0.452 (inactive),0.396 (inactive),0.251,0.904 (inactive),-0.925 (inactive),-2.11,-0.997,0.461,0.0271,-0.47,-0.965,1.17,-1.24 (inactive),-0.0807,0.0916,-0.236 (inactive)
COC(=O)[C@@]1(Cc2ccc(F)cc2)[C@H]2c3cc(C(=O)N4CCCC4)n(Cc4cccc5ccccc45)c3C[C@H]2CN1C(=O)c1ccccc1,-2.25 (inactive),0.342,3.9 (inactive),1.03 (inactive),1.22 (inactive),0.863 (inactive),-0.875,0.836 (inactive),-0.021 (inactive),-0.666,-0.805,0.42,0.0082,-1.03,-1.07,3.8,-1.48 (inactive),0.127,-0.779,0.785 (inactive)
N#Cc1ccc(NN2C(C(O)C3CCCCC3)C=CC3C(=O)N(c4ccccc4)C(=O)C32)cc1 (stereo not given),-1.35 (inactive),0.545,13.2 (active),2.67 (inactive),3.79 (inactive),1.49 (inactive),-0.911,-2.02 (inactive),-3.88 (inactive),-3.01,-0.669,-0.515,0.595,-0.185,-0.32,-2.19,-2.17 (inactive),0.234,0.318,-0.609 (inactive)
[N-]=[N+]=Nc1ccccc1C[C@]1(C(=O)NCCN2CCOCC2)N=C(c2ccc(OCCCO)cc2)O[C@H]1c1ccccc1,0.0623 (inactive),0.728,14.1 (active),1.53 (inactive),1.37 (inactive),0.766 (inactive),-0.0135,-1.92 (inactive),0.0642 (inactive),-1.32,-0.0454,0.0937,-0.256,-0.0793,-0.26,0.771,0.00214 (inactive),-0.309,-0.777,1.24 (inactive)
O=C1O[C@H](c2ccccc2)[C@H](c2ccccc2)N2[C@H]1[C@@H](C(=O)O)[C@]1(C(=O)Nc3ccc(C#CC4(O)CCCCCC4)cc31)[C@H]2c1ccc(OCCO)cc1,-1.21 (inactive),-0.031,1.14 (inactive),-0.795 (inactive),-9.96 (active),-0.71 (inactive),-0.424,2.71 (inactive),-0.335 (inactive),1.25,0.82,0.287,0.293,-1.99,-0.216,-1.82,-1.07 (inactive),-0.559,-0.683,-0.0693 (inactive)
CC(=O)NCCCC[C@@H]1NC(=O)[C@@H]2C[C@H](C(=O)NCCCCCCNC(=O)CS)[C@H](c3ccc(O)cc3)N2C1=O,-0.644 (inactive),0.0494,3.73 (inactive),0.2 (inactive),-1.8 (inactive),0.0805 (inactive),-0.0593,0.897 (inactive),-0.173 (inactive),-0.697,-0.503,-0.683,0.366,0.0337,-0.66,-0.638,-0.744 (inactive),-0.0931,-0.795,-0.363 (inactive)
COC(=O)[C@]1(Cc2ccccc2N=[N+]=[N-])N=C(c2ccc(OCCCO)cc2)O[C@@H]1c1ccccc1N=[N+]=[N-],-1.19 (inactive),-0.236,29.5 (active),27.4 (active),-0.495 (inactive),6.35 (inactive),0.0559,-0.877 (inactive),0.755 (inactive),0.677,-3.83,-0.504,-5.54,-3.59,-3.94,-2.39,-0.708 (inactive),-1.2,-2.8,-2.87 (inactive)
COCC1=C2[C@@H](CCc3ccccc3)OB(O)C[C@@H]2[C@@H]2C(=O)N(Cc3ccccc3)C(=O)[C@@H]2C1,-0.536 (inactive),-0.0573,1.75 (inactive),-0.0799 (inactive),-0.558 (inactive),0.0831 (inactive),0.533,-0.0858 (inactive),0.552 (inactive),0.974,0.0476,0.873,0.128,-1.51,-0.138,-1.59,-0.897 (inactive),-0.812,0.24,0.21 (inactive)
Cc1c(NC(=O)CC#N)c(=O)n(-c2ccccc2)n1C,1.47 (inactive),-0.193,-0.794 (inactive),-1.31 (inactive),-0.202 (inactive),-1.31 (inactive),2.17,-0.463 (inactive),-0.0592 (inactive),0.66,1.62,0.317,0.954,0.0823,0.106,1.42,0.166 (inactive),-0.128,-0.63,0.234 (inactive)
CCOC(=O)C1=CCC(c2ccc([N+](=O)[O-])cc2)N(S(=O)(=O)c2ccc(C)cc2)C1 (stereo not given),-0.65 (inactive),0.0839,5.2 (inactive),1.91 (inactive),-0.364 (inactive),0.781 (inactive),-0.864,1.07 (inactive),0.135 (inactive),0.739,-0.561,-1.29,0.0862,-0.0901,-1.17,2.63,-0.769 (inactive),0.877,-2.12,0.395 (inactive)
